Results from PubChem BioAssay AID1347418 (Sanford-Burnham Center for Chemical Genomics, 2020).
About 750 (58%) of roughly 1,300 compounds were called active. This is one part of the list. Unmarked numbers belong to inactive results. Residues, ends and D or L forms follow the SMILES beside them. *: point of attachment. Cbz = O=C(OCc1ccccc1)*

The compounds below were run against Sulfhydryl oxidase 1 (Homo sapiens) (UniProt O00391) (assay: inhibition of human sulfhydryl oxidase QSOX1 – biochemical, ROS-Glo H2O2 luminescence, HTS, primary screen (AID 1347418)). Settings: recombinant QSOX1, ROS-Glo H2O2 luminescence; at 12.5 µM; stronger effect = higher value; active = any value above zero.
Chain of Sulfhydryl oxidase 1 (Homo sapiens) (O00391 whole entry, looked up): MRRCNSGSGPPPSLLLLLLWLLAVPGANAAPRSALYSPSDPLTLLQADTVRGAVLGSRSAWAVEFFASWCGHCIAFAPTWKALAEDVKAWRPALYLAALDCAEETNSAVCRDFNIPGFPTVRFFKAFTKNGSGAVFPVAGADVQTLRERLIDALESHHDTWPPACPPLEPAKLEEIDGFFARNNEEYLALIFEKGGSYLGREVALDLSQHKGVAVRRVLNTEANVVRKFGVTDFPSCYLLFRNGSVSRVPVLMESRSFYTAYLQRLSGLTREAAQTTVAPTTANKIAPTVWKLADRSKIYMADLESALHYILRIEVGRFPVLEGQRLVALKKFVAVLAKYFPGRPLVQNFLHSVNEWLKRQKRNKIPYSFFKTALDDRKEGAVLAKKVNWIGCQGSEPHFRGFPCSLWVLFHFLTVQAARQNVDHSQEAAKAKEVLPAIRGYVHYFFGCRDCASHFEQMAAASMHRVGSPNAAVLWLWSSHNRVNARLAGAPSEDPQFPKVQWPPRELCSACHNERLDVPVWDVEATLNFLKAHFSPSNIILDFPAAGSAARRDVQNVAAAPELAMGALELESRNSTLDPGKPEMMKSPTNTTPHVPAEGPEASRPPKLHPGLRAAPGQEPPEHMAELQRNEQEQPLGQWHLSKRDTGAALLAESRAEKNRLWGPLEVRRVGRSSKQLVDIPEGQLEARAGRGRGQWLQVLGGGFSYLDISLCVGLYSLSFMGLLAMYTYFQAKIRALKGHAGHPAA
`CN(C)CC[C@@H](c1ccc(Cl)cc1)c1ccccn1` was tested, and the inhibition was 0%. With `NCCc1cnc[nH]1` the inhibition was -5%. `Cc1ccc(=O)n(-c2ccccc2)c1` was tested, and the inhibition was 0.9% (active). In the case of `C=CCN1CCc2c(cc(O)c(O)c2Cl)C(c2ccccc2)C1` (configuration not stated), the inhibition was 31.6% (active). `Oc1cc2c(c(Cl)c1O)CCNCC2c1ccccc1` (configuration not stated) was tested, and the inhibition was 24.1% (active). `NCCCCC(=O)O` was tested, and the inhibition was -2.5%. In the case of `NC(=O)c1ncn([C@@H]2O[C@H](CO)[C@@H](O)[C@H]2O)c1O`, the inhibition was -0.4%. `CCCCCCC(=O)OC1CC(C)(C)NC(C)(C)C1` was tested, and the inhibition was 1.1% (active). In the case of `CC(N)(Cc1ccc(O)c(O)c1)C(=O)O` (configuration not stated), the inhibition was 2.4% (active). `CC(C)[C@H](NC(=O)OCc1ccccc1)C(=O)N[C@H](C=O)Cc1ccccc1` (Cbz-Val-Phe-aldehyde) gave an inhibition of -1.6%. In the case of `CNC(=O)[C@H]1O[C@@H](n2cnc3c(NCc4ccc(N)cc4)ncnc32)C(O)[C@H]1O` (some centres not stated), the inhibition was 6% (active). With `CN=c1nc(-c2ccccc2)n(-c2ccccc2)s1` the inhibition was -4.5%. With `CN(C)C(N)=NCCC[C@H](N)C(=O)O` the inhibition was 0.3% (active). `CCCN(CCC)CCc1cccc2c1CC(=O)N2` was tested, and the inhibition was 1.5% (active). In the case of `O=C(c1cc(O)c(O)c([N+](=O)[O-])c1)c1ccccc1F`, the inhibition was 14.2% (active). For `CC(C)NCC(O)COc1cccc2ccccc12` (configuration not stated), the inhibition was -1.6%. `O=C1C(SCCO)=C(SCCO)C(=O)c2ccccc21` was tested, and the inhibition was -58.7%. With `CCN(CC)CCNC(=O)c1cc(Cl)c(N)cc1OC` the inhibition was -4.7%. With `CCCn1c(=O)c2[nH]c(-c3ccc(S(=O)(=O)O)cc3)nc2n(CCC)c1=O` the inhibition was -0.7%. With `NCCCCNCCCN` the inhibition was 1.5% (active). Compound `CNc1ncnc2c1ncn2[C@@H]1O[C@H](CO)[C@H](O)C1O` (some centres not stated) has an inhibition of -6.8%. `NCCC1CCCC(CCN)N1` (configuration not stated) showed an inhibition of -5.7%. `CC(C)c1ccc2c(c1)c(SC(C)(C)C)c(CC(C)(C)C(=O)O)n2Cc1ccc(Cl)cc1` was tested, and the inhibition was 8.9% (active). For `CCOC(=O)[C@H](CCc1ccccc1)N[C@@H](C)C(=O)N1[C@H](C(=O)O)C[C@H]2CCCC[C@@H]21`, the inhibition was 2.6% (active). Work on `CCCN(CCc1ccccc1)C1CCc2c(O)cccc2C1` (configuration not stated) yielded an inhibition of -0.3%. In the case of `CC(=O)O[C@H]1Cc2ccccc2N(C(N)=O)c2ccccc21`, the inhibition was 0.3% (active). With `CN(C)c1nc2c(Br)c(Br)c(Br)c(Br)c2[nH]1` the inhibition was 7% (active). In the case of `Cn1cc(C(F)(F)F)nc1-c1ccc(OCC(O)CNCCOc2ccc(O)c(C(N)=O)c2)cc1` (configuration not stated), the inhibition was 5.6% (active). `CCCNCC(O)COc1ccccc1C(=O)CCc1ccccc1` (configuration not stated) gave an inhibition of -7.1%. Compound `CC(C)N(CCC(=O)c1ccc2ccccc2c1)Cc1ccccc1` has an inhibition of -1.7%. `CC(O)C(O)[C@H]1CNc2nc(N)[nH]c(=O)c2N1` (some centres not stated) was tested, and the inhibition was 1.5% (active). With `COc1cc(Cc2cnc(N)nc2N)cc(OC)c1OC` the inhibition was 0.5% (active). Compound `O=[N+]([O-])c1ccc(CSc2ncnc3c2ncn3[C@@H]2O[C@H](CO)[C@H](O)C2O)cc1` (some centres not stated) has an inhibition of -2.9%. `CC(=O)O[C@H]1C(=O)[C@@]2(C)C([C@H](OC(=O)c3ccccc3)[C@]3(O)C[C@H](OC(=O)[C@H](O)[C@@H](NC(=O)c4ccccc4)c4ccccc4)C(C)=C1C3(C)C)[C@]1(OC(C)=O)CO[C@@H]1C[C@@H]2O` (some centres not stated) was tested, and the inhibition was 1.7% (active). In the case of `Nc1ncnc2c1ncn2[C@@H]1O[C@H](COP(=O)(O)OP(=O)(O)OP(=O)(O)OP(=O)(O)OC[C@@H]2O[C@H](n3cnc4c(N)ncnc43)C(O)[C@@H]2O)[C@H](O)C1O` (some centres not stated), the inhibition was 3.7% (active). For `C[C@]12CC[C@@H]3c4ccc(O)cc4C[C@@H](CCCCCCCCCS(=O)CCCC(F)(F)C(F)(F)F)[C@H]3[C@@H]1CC[C@@H]2O` (some centres not stated), the inhibition was -4.8%. In the case of `C[C@@H](O)[C@H]1C(=O)N2C(C(=O)O)=C(SCCN=CN)C[C@H]12`, the inhibition was -5.2%. `NCC(O)C1CCCCCCC1` (configuration not stated) was tested, and the inhibition was 11.2% (active). With `CCOC(=O)N1CCN(/[N+]([O-])=N/Oc2ccc([N+](=O)[O-])cc2[N+](=O)[O-])CC1` the inhibition was -34%. `O=C1CCC(c2ccc(-n3ccnc3)cc2)=NN1` was tested, and the inhibition was 6.6% (active). In the case of `C[C@]12CC[C@@H]3c4ccc(O)cc4CC[C@H]3[C@@H]1CC[C@@H]2O`, the inhibition was 5.6% (active). In the case of `NCCCCN`, the inhibition was -2.1%. For `O=C1/C(=C/c2ccsc2)CC/C1=C\c1cccs1`, the inhibition was 3.3% (active). For `COc1ccccc1N1CCN(CCN(C(=O)c2ccc(F)cc2)c2ccccn2)CC1`, the inhibition was 7.1% (active). With `O=C(CCCN1CCC(O)(c2cccc(C(F)(F)F)c2)CC1)c1ccc(F)cc1` the inhibition was -4.6%. With `CCN1CCc2nc(N)oc2CC1` the inhibition was 2.8% (active). Compound `CC(=O)[C@]1(O)Cc2c(O)c3c(c(O)c2[C@@H](O[C@H]2C[C@H](N)[C@H](O)[C@H](C)O2)C1)C(=O)c1ccccc1C3=O` has an inhibition of -0.7%. For `COc1cc2nc(N3CCCN(C)CC3)nc(NC3CCN(Cc4ccccc4)CC3)c2cc1OC`, the inhibition was 1.5% (active). `CCn1cc(C(=O)O)c(=O)c2cc(F)c(N3CCNC(C)C3)c(F)c21` (configuration not stated) was tested, and the inhibition was -1.7%. Compound `Cc1ccc(S(=O)(=O)N[C@@H](Cc2ccccc2)C(=O)CCl)cc1` has an inhibition of -8.2%. Compound `CCN(CC)CCOC(=O)c1ccc(N)cc1` has an inhibition of -3.4%. Compound `Cn1c(=O)c2c(ncn2C)n(C)c1=O` has an inhibition of -0.6%. With `Nc1ncnc2n[nH]c(Nc3ccc(F)cc3)c12` the inhibition was 19.7% (active). For `Cn1cc(C(=O)OCC2CCN(CCNS(C)(=O)=O)CC2)c2ccccc21`, the inhibition was -2.2%. `COc1ccc(NC(=O)/C=C/c2ccc(Cl)cc2)cc1` was tested, and the inhibition was 12.1% (active). In the case of `O=C(O)/C=C/c1ccc(O)c(O)c1`, the inhibition was 9.6% (active). With `CC/C(=C(\c1ccccc1)c1ccc(OCCN(C)C)cc1)c1ccccc1` the inhibition was 2.2% (active). In the case of `CCN(CC)CCCN(c1ccccc1)C1Cc2ccccc2C1`, the inhibition was 40.2% (active). For `CN(CC[C@@H](Oc1ccc(C(F)(F)F)cc1)c1ccccc1)CC(=O)O`, the inhibition was 6.8% (active). In the case of `N#C/C(=C\c1ccc(O)c(O)c1)C(=O)NCCCc1ccccc1`, the inhibition was 21% (active). With `O=C(O)c1cc2cc(F)ccc2[nH]1` the inhibition was 6.8% (active). In the case of `NC(C(=O)N[C@@H]1C(=O)N2C(C(=O)O)=C(Cl)CS[C@H]12)c1ccccc1` (some centres not stated), the inhibition was 0.4% (active). With `CCN(CC)C(C)CN1c2ccccc2Sc2ccccc21` (configuration not stated) the inhibition was 50.6% (active). In the case of `O=C(c1ccc(F)cc1)C1CCN(CCn2c(=O)[nH]c3ccccc3c2=O)CC1`, the inhibition was 1.5% (active). With `O=C(CCNNC(=O)c1ccncc1)NCc1ccccc1` the inhibition was 3.1% (active). With `Cn1c(=O)c2[nH]c(-c3ccccc3)nc2n(C)c1=O` the inhibition was -2.7%. For `Cn1cnc([N+](=O)[O-])c1Sc1ncnc2nc[nH]c12`, the inhibition was 0.2% (active).
